Data published in article PMC4552634, “A New Set of Chemical Starting Points with Plasmodium falciparum Transmission-Blocking Potential for Antimalarial Drug Discovery” (PLoS ONE, 2015).
About 3,200 (25%) of roughly 13,000 compounds showed an effect of 50% or more. This is one part of the list.

Each molecule was assayed on P. falciparum stage V gametocytes. Settings: 48 h, 5 µM; inhibitor.
Parameters: BacTiter-Glo ATP luminescence viability of purified stage V gametocytes in 384-well plates, per cent inhibition versus DMSO

| Structure (SMILES) | % Inhibition |
| --- | --- |
| COc1cc(C(=O)N2CCC(CCN3CCC4(CC3)CN(S(C)(=O)=O)c3ccccc34)CC2Cc2ccc(Cl)c(Cl)c2)cc(OC)c1OC (stereo not shown) [TCMDC-141627] | 50.03% |
| CCCCOC(=O)NCCCC[C@H](NC(=O)OC(C)(C)C)C(=O)N[C@H](C(=O)OC(c1ccccc1)c1ccccc1)[C@H]1O[C@@H](n2ccc(=O)[nH]c2=O)[C@@H]2OC(C)(C)O[C@@H]21 [TCMDC-131947] | 9.174% |
| COc1ccc(Nc2nccc(N3CCC(NC(=O)C(C)c4ccc(Cl)cc4)C3)n2)cc1 (stereo not shown) [TCMDC-133612] | -10.01% |
| Cc1ccc(C(=O)Nc2ccc(Nc3ccnc4cc(-c5ccccn5)ccc34)cc2O)cc1 [TCMDC-138205] | 115.7% |
| Cc1cccc2[nH]c(-c3ccc(-c4cccc(NC(=O)c5cccc(C(N)=O)c5)c4)cc3)nc12 [TCMDC-132197] | 5.465% |
| CC(C)(C)C(=O)Oc1ccc(CC2NCCc3cc(OC(=O)C(C)(C)C)c(OC(=O)C(C)(C)C)cc32)cc1OC(=O)C(C)(C)C (stereo not shown) [TCMDC-131452] | -22.51% |
| O=C(Nc1ccc(OC2CCN(Cc3ccc(F)cc3)C2)cc1)c1cccs1 (stereo not shown) [TCMDC-133753] | 15.26% |
| Clc1cccc(C23N=C(Nc4nc5ccccc5[nH]4)NC2(c2ccccc2)NC(Nc2nc4ccccc4[nH]2)=N3)c1 (stereo not shown) [TCMDC-139089] | 3.895% |
| CCN(CC)CCN(Cc1ccc(-c2ccc(C(F)(F)F)cc2)cc1)C(=O)Cn1c(CCc2cccc(F)c2F)nc(=O)c2cc(F)ccc21 [TCMDC-141096] | 73.36% |
| COc1ccc(CNCc2ccc(-c3ccc(-c4nc5cc(F)ccc5[nH]4)cc3)cc2)cc1.O=C(O)C(F)(F)F [TCMDC-132725] | -52.38% |
| Cc1csc2nc(-c3ccccn3)nc(Nc3ccc4ncsc4c3)c12 [TCMDC-138923] | 100.3% |
| CC(=O)Nc1ccc(CN2CCC(NC(=O)c3ccc(-c4cccc(C(F)(F)F)c4)s3)CC2)cc1 [TCMDC-134332] | 3.235% |
| Cc1cccc2[nH]c(-c3ccc(-c4ccc(NC(=O)Nc5ccsc5)cc4)cc3)nc12 [TCMDC-133215] | -35.23% |
| COc1cc(C(=O)NC2CC(C)(C)N(C)C(C)(C)C2)ccc1-c1cc2cc(Cl)c(Cl)cc2[nH]1 [TCMDC-139227] | 47.65% |
| Cc1cccc2[nH]c(-c3ccc(-c4cccc(CNCCc5ccncc5)c4)cc3)nc12 [TCMDC-132850] | -15.09% |
| CC(=O)Nc1ccc(OCCN(CC(C)(C)C)c2ccc(C#N)c(C(F)(F)F)c2)c(Cl)c1 [TCMDC-132786] | 66.46% |
| CCOc1ccc(C(=O)Nc2cc(Br)c3c(c2)CNCC3)cc1Cl [TCMDC-139730] | 27.05% |
| CN1CCN(c2ccnc3cc4ccccc4cc23)CC1 [TCMDC-124200] | 1.444% |
| CC(=O)Nc1ccc(NC(=O)c2cc(-c3ccc(C)cc3O)n[nH]2)cc1 [TCMDC-125182] | 0.9116% |
| CCCOc1cc(Cc2cnc(N)nc2N)cc(OC)c1OC [TCMDC-137661] | 3.215% |
| O=C(O[C@H]1CN[C@H](C#Cc2cc3c(Nc4ccc(OCc5cccc(F)c5)c(Cl)c4)ncnc3s2)C1)N1CCCC1 [TCMDC-135291] | -17.95% |
| C#CCOc1ccc(N2C(N)=NC(N)=NC2(C)C)cc1 [TCMDC-137471] | 11.38% |
| Cc1ccnc2nc(C(=O)Nc3cc(Cl)ccc3N3CCOCC3)nn12 [TCMDC-124435] | 7.323% |

| Structure (SMILES) | % Inhibition |
| --- | --- |
| CN1CCN(c2ccc(Nc3c(C(N)=O)cnc4cc(-c5ccoc5)ccc34)cc2)CC1.Cl [TCMDC-135440] | -93.68% |
| COc1ccc(-n2nc(C)c3c2NC(=O)CC3c2ccccc2OCc2ccc(F)cc2)cc1 (stereo not shown) [TCMDC-124906] | 40.61% |
| OCC(c1ccccc1)n1c(COc2ccc(Cl)cc2)nc2c(OCCCN3CCCCC3)cccc21 (stereo not shown) [TCMDC-138596] | 103.2% |
| COc1ccc(Nc2nc(NN=Cc3cc(Cl)ccc3O)nc(Nc3ccccc3)n2)cc1 [TCMDC-124115] | 59.23% |
| CC(C)c1cn2c3c(cc(C(=O)N[C@@H](Cc4ccccc4)[C@H](O)CNC4CCCCC4)cc13)N(C)S(=O)(=O)CC2 [TCMDC-135533] | 94.75% |
| COc1ccc(CCN(C)CCOc2ccc(NC(=O)c3cc(SC)cc4c(=O)c5ccccc5[nH]c34)cc2)cc1OC [TCMDC-131957] | 24.55% |
| CC(Sc1n[nH]c(-c2ccccc2Br)n1)C(=O)Nc1ccc(F)cc1 (stereo not drawn) [TCMDC-125115] | -62.46% |
| O=S(=O)(Nc1ccc(CCN2CCCCC2CCN2CCCC2)cc1)c1cccc2cccnc12 (stereo not shown) [TCMDC-134096] | 43.66% |
| CC1CCC(NC(=O)c2nn(-c3ccc(Cl)cc3)c(=O)c3ccccc23)CC1 (stereo not drawn) [TCMDC-124775] | -0.9327% |
| COc1ccc(CN2CCN(Cc3cc(Cl)ccc3O)CC2CCO)c(C)c1C (stereo not drawn) [TCMDC-124638] | -22.47% |
| CC(=O)c1cccc2c(NC(=O)Nc3ccc4nccc(N5CCN(C)CC5)c4c3)cccc12 [TCMDC-139345] | -42.22% |
| CCCCN(Cc1cnccc1-c1ccc(Br)cc1)c1ccc(C(O)(C(F)(F)F)C(F)(F)F)cc1 [TCMDC-135242] | 23.71% |
| Cc1[nH]c(C)c(-c2ccc(Oc3ccc(Cl)cc3)cc2)c(=O)c1C [TCMDC-137378] | 85.12% |
| CC1CCN(C(=O)C(Cc2c[nH]c3ccccc23)NS(=O)(=O)c2ccc(Cl)cc2)CC1 (stereo not drawn) [TCMDC-124494] | 54% |
| CC(=O)NCCCCC1NC2(C(=O)N(Cc3ccc(C(C)(C)C)cc3)c3ccccc32)C2C(=O)N(C3CCCCC3)C(=O)C12 (stereo not shown) [TCMDC-139771] | 5.053% |
| CC(C)NC(C)(C)CN(Cc1ccc(-c2ccc(C(F)(F)F)cc2)cc1)C(=O)Cn1c(CCc2cccc(F)c2F)nc(=O)c2ccccc21 [TCMDC-141084] | 71.8% |
| CNCCNCc1ccc(-c2ccc(-c3nc4ccc(F)cc4[nH]3)cc2)cc1 [TCMDC-132832] | 83.07% |
| Cc1cc(F)ccc1-c1nc(N(C)CCN(C)C(=O)N(C)c2ccccc2)nc2c1ccc(=O)n2-c1c(F)cccc1F [TCMDC-141720] | 17.64% |
| CCCC(CNCc1cccc(I)c1)CNc1cc(=O)c2ccccc2[nH]1 (stereo not shown) [TCMDC-139433] | 23.15% |
| COc1ccc(-n2ccnc2SCC(=O)Nc2cc(C)ccc2C)c(OC)c1 [TCMDC-123824] | -3.768% |
| Nc1nc(Nc2cccc(Cl)c2)ncc1C(=O)NCc1ccncc1 [TCMDC-135688] | 0.6434% |
| CCOc1ccc(Br)cc1/C=C/C(=O)Nc1ccc2c(c1)C1CCC2N1C (stereo not shown) [TCMDC-134191] | -33.77% |
| O=C(NC1CCCCCC1)C1CCCN(C(=O)c2ccc(O)c(-c3ccc(Cl)c(Cl)c3)c2)C1 (stereo not drawn) [TCMDC-140888] | 23.53% |

| Structure (SMILES) | % Inhibition |
| --- | --- |
| Cc1ccccc1C1CCN(C2CCC(NC(=O)c3cncc(-c4ccccc4)c3)CC2)CC1 (stereo not drawn) [TCMDC-134111] | -71.64% |
| CC1(C)N=C(N)N=C(N)N1OCCCNC(=O)c1ccc([N+](=O)[O-])cc1 [TCMDC-131666] | 6.997% |
| COc1ccc(C(=O)N2CCC3(CC2)C(=O)N(CC(=O)NC2CCCCC2)CN3c2ccccc2)c(OC)c1 [TCMDC-125169] | -35.99% |
| Cc1cc(N[C@@H](CC(C)C)C(=O)NCc2cccc(F)c2)nc(Nc2ccccc2)n1 [TCMDC-134737] | -10.43% |
| Cc1cc(N2CCCN(CC3CCCCC3)CC2)nc(Nc2ccc(Br)cc2)n1 [TCMDC-137133] | -10.88% |
| Cc1ccc(Nc2nc(C)cc(NCc3ccc(-n4ccnc4)cc3)n2)cc1 [TCMDC-133454] | 13.72% |
| N#Cc1cccc(-c2cnc(N)c(-c3nc4ccc(S(N)(=O)=O)cc4[nH]3)c2)c1 [TCMDC-138816] | 7.84% |
| CN(C)Cc1ccc(-c2cccc(Nc3nccc(NCC(O)c4ccccc4)n3)c2)cc1 (stereo not shown) [TCMDC-136467] | 95.23% |
| Cn1c(Sc2ncnc3sccc23)nc2ccccc21 [TCMDC-124514] | 74.1% |
| CC(C)C[C@H](Nc1ccnc(NCC2CCCCC2)n1)C(=O)NCCOc1ccccc1 [TCMDC-134712] | 15.38% |
| COc1cccc2c(NCc3ccccc3)nc(NCCCN3CCCCC3C)nc12 (stereo not shown) [TCMDC-137782] | 79.04% |
| CN(C)C(=O)CC(=O)NCc1c(Cl)cccc1Cl [TCMDC-131769] | -6.865% |
| CNCCNCc1cccc(-c2cccc(-c3nc4c(C)cccc4[nH]3)c2)c1 [TCMDC-132825] | 101.1% |
| Cc1ccc(Nc2nc(C)cc(Nc3cccc(NS(C)(=O)=O)c3)n2)cc1 [TCMDC-133449] | 22.69% |
| CN(C)CCCOc1ccc(CN2CC[C@H](NC(=O)c3ccc(Cl)c(Cl)c3)C2)cc1Br [TCMDC-140283] | 16.89% |
| Cc1nc(Nc2ccc(F)cc2)nc(N2CCc3ccccc3C2C)c1CO (stereo not drawn) [TCMDC-141074] | -64.94% |
| Cc1cnc(N)c(/C=C/c2cncc(C(=O)NCCc3ccc(Cl)cc3Cl)c2)c1 [TCMDC-134509] | -9.663% |
| N#Cc1ccc(C(=O)NC2CCN(CCCCCNC(=O)/C=C/c3ccc(Cl)c(Cl)c3)CC2)cc1 [TCMDC-135837] | 78.66% |
| O=S(=O)(Nc1ccc(CCN2CCC(N3CCCCC3)CC2)cc1)c1ccc(Cl)cc1 [TCMDC-134078] | 45.94% |
| O=C(Nc1nccs1)c1cn(-c2ccccc2)nc1-c1ccc(Cl)s1 [TCMDC-123623] | 9.788% |
| CC[C@H]1CN2CC[C@@H]1C[C@H]2[C@H](O)c1cc(N2CCC(C)CC2)nc2ccc(OC)cc12 [TCMDC-141419] | 96.92% |
